ANO1 block: blocks the mouse calcium-activated chloride channel TMEM16A; Q8BHY3; HEK293 TMEM16A/YFP iodide influx fluorescence, ionomycin; normalized B-score (activity score, 25-100; higher = stronger inhibition) at 10 µM; 310,000 compounds, 1.2% hits;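 active = ratio plate-corrected score three or more library SD toward inhibition, starting fluorescence score within five deviations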;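 note: score derived from kinetic fluorescence span divided by baseline fluorescence per well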
Target sequence (Q8BHY3 whole entry, looked up): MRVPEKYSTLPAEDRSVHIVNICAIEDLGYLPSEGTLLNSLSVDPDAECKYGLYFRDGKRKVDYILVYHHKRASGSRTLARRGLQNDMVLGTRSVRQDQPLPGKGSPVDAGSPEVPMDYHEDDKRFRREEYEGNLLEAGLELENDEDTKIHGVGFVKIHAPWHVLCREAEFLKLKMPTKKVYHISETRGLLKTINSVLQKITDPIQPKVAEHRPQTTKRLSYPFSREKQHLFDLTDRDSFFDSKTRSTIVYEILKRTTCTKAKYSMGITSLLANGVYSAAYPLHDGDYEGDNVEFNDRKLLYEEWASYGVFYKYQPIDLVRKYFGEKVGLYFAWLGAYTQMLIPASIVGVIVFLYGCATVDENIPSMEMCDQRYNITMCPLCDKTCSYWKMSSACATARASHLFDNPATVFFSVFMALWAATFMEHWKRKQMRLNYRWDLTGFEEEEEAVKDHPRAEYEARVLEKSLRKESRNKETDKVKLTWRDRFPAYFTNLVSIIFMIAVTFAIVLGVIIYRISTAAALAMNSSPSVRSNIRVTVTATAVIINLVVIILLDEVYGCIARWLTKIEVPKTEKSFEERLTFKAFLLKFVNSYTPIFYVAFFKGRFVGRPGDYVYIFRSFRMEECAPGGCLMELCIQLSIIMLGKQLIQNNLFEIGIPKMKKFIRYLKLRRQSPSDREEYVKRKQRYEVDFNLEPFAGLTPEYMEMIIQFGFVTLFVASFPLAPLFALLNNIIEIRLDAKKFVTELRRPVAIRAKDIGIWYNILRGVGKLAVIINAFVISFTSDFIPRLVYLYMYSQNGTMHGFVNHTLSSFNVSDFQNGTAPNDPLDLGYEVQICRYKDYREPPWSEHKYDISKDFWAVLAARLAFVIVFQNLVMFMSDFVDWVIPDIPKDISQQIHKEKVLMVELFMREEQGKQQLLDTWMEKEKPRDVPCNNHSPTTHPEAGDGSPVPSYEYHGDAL
CHT allo act: allosteric activators of human choline transporter CHT. Q9GZV3. CHT-expressing cells, membrane potential dye, choline EC20; hits give high values; LV-AA mutant CHT in HEK293 cells. B-score at 10 µM. 310,000 compounds, 0.49% hits. AID 488977;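 active = initial fluorescence not abnormally high and integrated response B-score, plate-corrected, over 3 SD above library mean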
CHT inh: inhibitors of human choline transporter CHT. Q9GZV3. 310,000 compounds, 0.86% hits. CHT-expressing cells, membrane potential dye, choline response; hits give low values. B-score at 10 µM;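 active = B-score over 3 SD under the library average, and starting fluorescence ratio not unusually high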;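 note: choline stimulus applied at its EC90 after an EC20 pre-addition; B-score computed on integrated fluorescence ratio after choline addition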
ANO1 activ: mouse TMEM16A channel activation, primary screen | Q8BHY3 | HEK293 TMEM16A/YFP-H148Q/I152L, iodide quench fluorescence; hits give low values | B-score at 10 µM | 340,000 compounds, 0.3% hits;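 active = fluorescence-ratio B-score plate-corrected deviation score at least 3 library SD below zero, with starting fluorescence score within 5 deviations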;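 note: channel opened by trigger with iodide after compound preincubation; score built on the fluorescence ratio of max minus min over baseline; more negative score means more quench and so TMEM16A activation or potentiation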
Each line names hits and unclear results; the compound was inactive in the other large screens. An excerpt weighted towards active compounds, which were near 2.3% of everything screened.

CCCC1=NN(C(=O)C(=O)Nc2ccc(Br)cc2)C(O)(C(F)(F)F)C1 (centres undefined)	ANO1 block 25
COc1cc2oc3ccccc3c2cc1N(CC(=O)N1CCCCC1)S(=O)(=O)c1ccc(C)cc1	ANO1 activ -29
O=C(OCn1nnc2ccccc2c1=O)c1cccnc1Cl	ANO1 block 100
Cc1cccc(N2CCN(CC(=O)Nc3ccc(S(=O)(=O)N4CCOCC4)cc3)CC2)c1C	ANO1 block 25
Cc1cc(N2CCCC2)nc2ccc(NC(=S)NCCCN3CCC(C)CC3)cc12	CHT inh -7.9
Cc1ccc2nc(Cl)c(CN(Cc3cccs3)C(=O)C3CC3)cc2c1	none
C[C@H](CCC(=O)O)[C@H]1CC[C@H]2[C@@H]3CC[C@@H]4C[C@H](O)CC[C@]4(C)[C@H]3C[C@H](O)[C@]12C	CHT inh -6.5
Cc1cc(/C=N/NC(=O)c2ccccc2F)c(C)n1-c1ccccc1	CHT inh -6.3
COc1ccc(/C(N)=N/OC(=O)CSc2ccc(C)cc2)cc1	ANO1 block 100
CSc1ccc(CN(C)C(=O)c2cccc(S(=O)(=O)NCc3ccccc3)c2)cc1	ANO1 block 100
Cc1ccc(NC(=O)C(=O)NCCCN2CCCC2=O)c(C)c1	none
O=C1C(C=NCc2ccccn2)=C(O)c2ccccc21	ANO1 block 25
Fc1ccccc1NC(=S)N1CCC(c2ccccc2)C1 (centres undefined)	none
O=c1c(Cc2ccc(Cl)cc2Cl)c(O)ccn1Cc1ccc(Cl)cc1	ANO1 block 100
Fc1ccc(COc2ccc3ccccc3c2CNc2nn[nH]n2)cc1	none
O=C(NC1CCCCC1)C(c1ccc(F)cc1)N(C(=O)c1cccs1)c1ccc2c(c1)OCO2 (centres undefined)	none
FC(F)(F)c1cc(CCN2CCNC[C@H]2Cc2cccc3ccccc23)cc(C(F)(F)F)c1	ANO1 activ -9.7
Cc1ccc(S(=O)(=O)NCC(c2ccco2)N2CCc3ccccc3C2)cc1 (centres undefined)	ANO1 block 25
O=C(CSc1nnc(Cn2nnc3ccccc32)o1)N(Cc1ccc(Cl)cc1)c1ccccc1	ANO1 block 100
O=C(O)CCC1c2cc3c4cc2OC2Oc5cc6c(cc51)C(CCC(=O)O)c1cc5c7cc1OC(O6)c1cc6cc(c1)Oc1cc(cc(C(=O)O)c1)Oc1cc8cc(c1)C(Oc1cc(c(cc1C5CCC(=O)O)C3CCC(=O)O)OC(O4)c1cc(cc(c1)Oc1cc(cc(C(=O)O)c1)O8)Oc1cc(cc(C(=O)O)c1)Oc1cc(cc2c1)Oc1cc(cc(C(=O)O)c1)O6)O7 (centres undefined)	ANO1 block 25 (no result: ANO1 activ)
CCn1c(=NC(=O)c2cccc(N3C(=O)CCC3=O)c2)sc2c(C)ccc(OC)c21	ANO1 activ -8.7
O=C(CCc1nnc(Cc2ccc3c(c2)OCO3)o1)NC(c1ccccn1)C(F)(F)F (centres undefined)	none
CCOC(=O)N1CCN(C(=O)c2ccc3c(c2)N(Cc2ccc(F)cc2)CCS3)CC1	CHT inh -5.2
N#CCSc1nnc(Cc2ccc3c(c2)OCO3)o1	none
COC(=O)c1sc(NC(=S)NC(=O)c2ccccc2C)nc1C	none
CCCCn1nnnc1NCc1ccc(C)s1	none
CC(C)(C)c1ccc(C(=O)NC(=S)NNC(=O)COc2ccccc2)cc1	ANO1 block 100, CHT inh -5.14, ANO1 activ -4.63
CC1Cc2ccccc2N1C(=O)COC(=O)c1ccc([N+](=O)[O-])o1 (centres undefined)	none (no result: ANO1 block, CHT allo act, CHT inh)
O=C(CSc1nc2ccccc2o1)Nc1cc(C(F)(F)F)ccc1N1CCOCC1	none
O=C(Cc1ccccc1F)Nc1nc(-c2ccc(F)cc2)cs1	ANO1 block 25
CN(N=O)c1ccc(CC2CCc3ccccc32)cc1 (centres undefined)	none (no result: ANO1 block, CHT allo act, CHT inh)
CCCC(=O)N1CCN(c2ccc(NC(=O)c3cccs3)cc2Cl)CC1	none
CCOc1cc(C(=S)N2CCOCC2)ccc1OC(=O)c1ccccc1	none
Nc1nc(SCC(=O)Nc2ccccc2)[nH]c(=O)c1-c1ccccc1	none
CCc1ccc(CCC(=O)Nc2ccc(C(C)=O)cc2)o1	none
CCCCCCCCCCCCCCCC[n+]1cccc2ccccc21	ANO1 block 100, CHT allo act 8.7
O=C(c1cn(-c2ccccc2)nc1-c1ccccc1)N1CCOCC1	none
S=C(NCCC(c1ccccc1)c1ccccc1)Nc1ccc(Cl)cc1	ANO1 block 100
COc1ccc(CCNc2cc(C)nc3c(-c4ccccc4)c(C)nn23)cc1OC	none
O=Cc1nccc2ccccc12	ANO1 activ -6.5 (no result: ANO1 block, CHT allo act, CHT inh)
CN(CC1CCCO1)S(=O)(=O)c1ccc(C(=O)Nc2ccccc2F)cc1 (centres undefined)	none
COc1ccc(-c2csc(NC(=O)CSc3n[nH]c(C)n3)n2)cc1	ANO1 block 25
CC(CCc1ccc(O)cc1)NCCC(c1ccccc1)c1ccccc1 (centres undefined)	none
CSc1ccc(NC(=O)Nc2cccn(Cc3ccccc3)c2=O)cc1	ANO1 block 100
Cc1cc(/C=N/NC(=O)c2cccc(F)c2)c(C)n1-c1ccccc1	none
CCOC(=O)c1c(NC(=O)c2ccc(C)cc2)sc2c1CC(C)(C)OC2	ANO1 block 25
CC1CN(Cc2cc(=O)oc3cc(O)ccc23)CC(C)O1 (centres undefined)	none
Cc1cc[n+](-c2[nH]c(=O)sc2/C=N/NC([S-])=Nc2ccccc2)cc1	ANO1 activ -5
N#C/C(=C(/O)COC(=O)c1ccc(C#N)cc1)c1nc2ccccc2s1	ANO1 block 25
CC1(C)CC(=O)C(N=Nc2ccc(Cl)cc2)=C(O)C1	none
COc1ccc(C2(C(=O)Nc3ccc(S(N)(=O)=O)cc3)CCCC2)cc1	ANO1 activ -5.1
CC(C)NC(=O)c1cc(-c2ccc3c(c2)OCO3)on1	none
COc1ccccc1C(c1nnnn1Cc1ccco1)N1CCN(c2cccc(C)c2C)CC1 (centres undefined)	none
COC(=O)CCC(C)N1CCC(Oc2ccc(C(=O)NCc3ccccn3)cc2)CC1 (centres undefined)	none (no result: ANO1 block, CHT allo act, CHT inh)
O=c1[nH]c2ccccc2c2nc(-c3cccc(S(=O)(=O)N4CCCC4)c3)nn12	none
Cc1ccc(C(=O)N2CCCC(C(F)(F)F)C2)cc1S(=O)(=O)N1CCOCC1 (centres undefined)	none (no result: ANO1 block, CHT allo act, CHT inh)
Cc1ccc(S(=O)(=O)CC(=O)Nc2nc(-c3ccccc3)cs2)cc1	ANO1 activ -5
CCOC(=O)C1CCN(C(=O)c2ccc3c(c2)NC(=O)/C(=C\c2ccc(C)cc2)S3)CC1	none
O=C1c2ccccc2C(=O)C1(CO)c1ccc(OC(F)F)cc1	none
COc1ccc(C(=O)c2cc([N+](=O)[O-])ccc2N2CCCC2)cc1	none
CC(=O)c1ccc2c(c1)N(CCCN(C)C)c1ccccc1S2	none (no result: ANO1 block, CHT allo act, CHT inh)
COc1cccc(C(=O)NNC2OC(CO)C(O)C2O)c1 (centres undefined)	none
COc1cc(C(=O)Nc2ccc3c(c2)nc(C)n3C)cc(OC)c1OC	CHT allo act 6.5
O=C1OCCC1Sc1nnnn1-c1ccccc1 (centres undefined)	none
O=C1NC(=S)SC1=C1CCCCCC1	CHT inh -6
CN1C(=O)/C(=C/c2cn(CC(=O)N3CCCCC3)c3ccccc23)NC1=S	ANO1 activ -6.2
Cc1nc(NC2=NCN(Cc3cccnc3)CN2)nc2ccccc12	none (no result: ANO1 block, CHT allo act, CHT inh)
COc1cccc(NC(=O)CN(C)C(=O)c2cc3ccccc3cc2OC)c1	ANO1 activ -34.1 (no result: ANO1 block, CHT allo act, CHT inh)
CCOC(=O)C1CCN(C(=O)c2ccc3c(c2)NC(=O)/C(=C/c2ccccc2)S3)CC1	ANO1 activ -50
